Screens from PubChem BioAssay.
This is a sample that favours compounds with a hit; in the whole collection about 8.7% have one here.
G9a inh-1: inhibitors of human histone lysine methyltransferase G9a | Q96KQ7 | G9a H3K9 monomethylation, AlphaScreen, 2 h | Potency, µM (highest dose often 102 µM), usual class: inhibitors | 350,000 compounds, 8.8% hits | AID 504332; also: nearly all actives have a fitted effect of over 75% in size
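Enzyme 20 nM + cpd, 15 min RT; add b-H3K9 pep 500 nM / SAM 20 uM; 2 h RT; anti-H3K9me1 Ab 0.5 ug/mL + SA donor / anti-rabbit acceptor beads 20 ug/mL each, 10 min; AlphaScreen read.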
BAZ2B block: inhibitors of human BAZ2B bromodomain. 360,000 compounds, 4.4% hits. Q9UIF8. Potency, µM (highest dose often 114 µM), usual class: inhibitors. AlphaScreen BAZ2B-H3K14Ac peptide displacement; also: nearly all actives have a fitted effect of over 60% in size
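In this displacement format the biotinylated H3(5-23) peptide acetylated at Lys14 serves as ligand at 50 nM, with BAZ2B at 50 nM in PBS pH 7.4 containing 0.01% Tween-20. Donor and acceptor beads are 10 ug/mL final.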
Sfp PPTase inh: Sfp phosphopantetheinyl transferase inhibition; Potency, µM, actives largely listed as inhibitors; Biochemical Sfp PPTase activity, qHTS; 310,000 compounds, 3.5% hits; Q9F4F7; AID 1490;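 also: the enzyme is Sfp with the accession as filed and its product quenches rhodamine fluorescence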
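Compounds were incubated with enzyme (final 15 nM) for 15 min at room temperature before substrate addition started the reaction. Fluorescence at 525 nm excitation, 598 nm emission was recorded immediately and after 30 minutes.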
JMJD2A Tudor inh: inhibitors of human JMJD2A Tudor domain. O75164. Potency, µM (titrated, usually from 114 µM), most hits filed as inhibitors. 390,000 compounds, 4.4% hits. AlphaScreen JMJD2A-Tudor / H3K4me3 peptide binding; also: nearly all actives have a fitted effect of over 50% in size
12-LOX inh: blocks human arachidonate 12S-lipoxygenase; Potency, µM (series often up to 108 µM), hits mostly inhibitors; P18054; purified 12hLO, xylenol orange hydroperoxide absorbance; 580,000 compounds, 1.1% hits
Target sequence (P18054 whole entry, looked up): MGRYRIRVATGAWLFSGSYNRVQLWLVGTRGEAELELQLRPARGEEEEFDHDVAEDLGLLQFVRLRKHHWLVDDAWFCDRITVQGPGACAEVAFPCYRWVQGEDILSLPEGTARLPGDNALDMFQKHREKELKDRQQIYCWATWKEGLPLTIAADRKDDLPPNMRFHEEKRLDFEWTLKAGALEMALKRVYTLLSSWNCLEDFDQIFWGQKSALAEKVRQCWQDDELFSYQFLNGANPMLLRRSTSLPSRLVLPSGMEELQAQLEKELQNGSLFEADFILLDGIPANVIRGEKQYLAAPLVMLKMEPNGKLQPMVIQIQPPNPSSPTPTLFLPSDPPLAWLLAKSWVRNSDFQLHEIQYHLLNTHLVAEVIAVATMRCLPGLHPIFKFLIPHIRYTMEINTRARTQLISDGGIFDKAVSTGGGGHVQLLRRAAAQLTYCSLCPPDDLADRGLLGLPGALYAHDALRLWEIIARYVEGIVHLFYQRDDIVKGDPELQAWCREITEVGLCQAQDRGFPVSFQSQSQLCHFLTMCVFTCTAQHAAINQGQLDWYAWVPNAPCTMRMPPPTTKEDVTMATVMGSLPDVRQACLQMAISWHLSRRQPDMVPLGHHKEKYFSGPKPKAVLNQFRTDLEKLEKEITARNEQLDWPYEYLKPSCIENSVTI
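Hydroperoxide product was detected by ferrous iron/xylenol orange as the 573 to 405 nm absorbance ratio. Arachidonic acid at 40 uM (final) was turned over for 30 min at room temperature by 150 nM human 12hLO, pH 7.0 Hepes buffer, after 15 min compound preincubation.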
HP1b chromo inh: inhibitors of HP1-beta chromodomain binding to methylated histone tails | Potency, µM (titrated, usually from 114 µM), hits mostly inhibitors | AlphaScreen HP1-beta / biotin-H3K9me3 peptide binding | 390,000 compounds, 0.56% hits | AID 540317; also: nearly all actives have a fitted effect of over 70% in size
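HP1-beta protein (50 nM final) preincubated 30 min at room temperature with biotinylated H3(1-18)K9me3 peptide (50 nM) in PBS pH 7.4, 0.01% Tween-20, then compound added for 30 min. AlphaScreen streptavidin donor/nickel chelate acceptor beads (10 ug/mL final), 30 min dark, luminescence read.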
JMJD2E confirm: JMJD2E (human) demethylase inhibition, confirmation | 140 compounds, 93% hits | shares compounds with JMJD2A Tudor inh | Potency, µM (highest dose often 56.8 µM), actives largely listed as inhibitors | Recombinant JMJD2E, FDH-coupled NADH fluorescence (FDH is formaldehyde dehydrogenase)
FDH inh: counter-screen for JMJD2E inhibitors: Pseudomonas putida formaldehyde dehydrogenase. AID 2680. 140 compounds, 10% hits. shares compounds with JMJD2A Tudor inh. Potency, µM (titrated, usually from 56.7 µM), usual class: inhibitors. FDH enzyme assay, NADH fluorescence kinetic
G9a inh-2: inhibits human G9a histone lysine methyltransferase, hit confirmation; 370 compounds, 89% hits; G9a H3K9 monomethylation, AlphaScreen, 2 h; Potency, µM, hits mostly inhibitors; shares compounds with JMJD2A Tudor inh; also: nearly all actives have a fitted effect of over 65% in size
Numbers stand for hits; . = inactive; ? = inconclusive; / = not tested or not shown; [ ] = remark or other dose. Calls follow the shape of the dose curve; as a rule, active = well fitted curve in the direction sought with a large enough effect; inconclusive = small, poorly fitted or top-dose-only effect, or another doubt; inactive = no such curve, though single readings can be large; an effect the other way counts as inactive or inconclusive.

SMILES	G9a inh-1	BAZ2B block	Sfp PPTase inh	JMJD2A Tudor inh	12-LOX inh	HP1b chromo inh	G9a inh-2	others
O=c1c2ccccc2c(=O)n(-c2ccccc2)n1-c1ccccc1	/	/	/	.	.	.	/
O=C(Nc1ccc(N2CCN(c3ccc(O)cc3)CC2)cc1)Oc1ccccc1	0.89µM	.	.	.	?	.	0.2
O=C(Nc1ccc(F)c(F)c1)c1cc2cc(Br)ccc2oc1=O	/	/	/	/	.	/	/
CCOC(=O)N1CCc2c(sc(NCc3ccc(N(C)C)cc3)c2C(=O)Nc2ccc(OC)cc2)C1	2.8µM	22µM	/	14µM	?	?	3.6
CCOC(=O)N1CCc2c(sc(NCc3cccc(F)c3)c2C(=O)Nc2ccc(OC)cc2OC)C1	?	?	/	?	?	?	2.5
C#CCNC(=O)[C@@H]1Cc2cn(Cc3cccnc3)c3cccc(c23)[C@H](CC(C)C)N1	/	/	/	/	.	/	/
COc1ccc(NC(=O)N2CCC3(CC2)CC(N(C(C)=O)C2CC2)CCO3)cc1 (stereo not drawn)	/	/	/	/	.	/	/
N#Cc1ccccc1N=Cc1cccc(Cl)c1	/	/	/	/	.	/	/
CCOC(=O)c1nn(-c2ccc(OC)cc2)c(=O)c2c(N)scc12	1.1µM	50µM	10µM	?	?	.	4
CCn1c(CSc2nc3ccccc3s2)nnc1SCC(=O)c1ccc(O)c(O)c1	0.79µM	35µM	.	45µM	?	.	1.4
CCOc1cc(C2C(C(=O)N3CCOCC3)=C(C)NC3=C2C(=O)CCC3)ccc1O (stereo not drawn)	.	.	.	.	.	.	/
COCCN1C(=O)/C(=C2/C(=O)N(CC(=O)Nc3ccccc3Cl)c3ccccc32)SC1=S	.	.	.	.	.	.	/
CCN(CC)c1ccc(Nc2nc(-c3cccnc3)cs2)cc1	0.89µM	20µM	.	13µM	.	40µM	5
COC(=O)c1ccc(OC(=O)C2CC(=O)N(c3ccc(C)cc3C)C2)cc1 (stereo not drawn)	?	.	.	.	.	.	28
O=c1c2ccccc2nc(-c2ccco2)n1/N=C/c1ccccc1O	.	.	.	.	.	.	/
Cc1ccccc1OCC(=O)Nc1nonc1-c1ccccc1	/	/	/	/	.	/	/
CN(C)c1ccc(Nc2nc(-c3cccnc3)cs2)cc1	?	?	.	.	.	.	0.5
O=C(Nc1nc(-c2ccc(Br)cc2)cs1)c1cccnc1	.	.	.	.	.	.	/
Cc1c(C)n(Cc2ccccc2)c2ccc(C(=O)OCCN(C)C)cc12	?	22µM	.	56µM	?	?	32
CCOC(=O)N1CCc2c(sc(NCc3cccc(F)c3)c2C(=O)Nc2ccc(OC)cc2)C1	?	79µM	/	10µM	?	.	2.3
CCCOc1c(C(=O)OC)sc2ccc(NC(=O)c3ccccc3)cc12	/	/	/	/	.	/	/
COc1ccc(C(=O)c2sc(Nc3cccc(OC)c3)c(C(=O)Nc3cccc(C)c3C)c2N)cc1	?	.	.	?	.	.	4.5
COC(=O)c1ccc2c(c1)NC(=O)c1ccccc1S2	?	.	.	.	.	.	/
Oc1ccc(NCc2ccccc2OCc2ccccc2Cl)cc1	?	25µM	/	?	.	.	11
CC(=O)N1CCC(N(CCN2CCOCC2)C(=S)Nc2ccc(C)cc2C)CC1	.	.	.	.	.	.	/
Oc1ccc(NCc2ccccc2OCc2ccccc2F)cc1	3.2µM	45µM	?	56µM	.	?	/	JMJD2E confirm=20µM;FDH inh=?
